35 compounds from PubChem BioAssay AID2113 (National Center for Advancing Translational Sciences (NCATS), 2009) can be followed below.

Values joined by “and” are separate entries in the source; they are usually repeats but may differ in a detail not shown here. Identical values can stand only once. Results filed as inconclusive are left out. Where a call stands in place of a potency, no number is given. Active and inactive are the calls of the source. Calls follow the shape of the dose curve; as a rule, active = well fitted curve in either direction with a large enough effect; inconclusive = small, poorly fitted or top-dose-only effect; inactive = no such curve, though single readings can be large or run the other way.
Potency is read from the fitted curve at half-maximal effect.

This assay has as its target Lysosomal alpha-glucosidase (Homo sapiens) (UniProt P10253). Kind of assay: Confirmation of Inhibitors and Activators of Human alpha-Glucosidase From Spleen Homogenate.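 As to potency: fluorescence of 4-methylumbelliferone released from a fluorogenic glucopyranoside substrate at pH 5.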 Particulars: alpha-glucosidase enzyme activity; series mostly up to 60.5 µM. Summed up: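 Compounds titrated against spleen-homogenate alpha-glucosidase, pH 5.0, 1 mM 4-MU-glucoside substrate, 37 C for 40 min. Fluorescence after pH 10 stop, normalised to no-enzyme and enzyme controls; Hill-equation AC50.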
Regarding `O=c1cc(-c2ccccc2)[nH]c2[nH]n(-c3ccccc3)c(=O)c12`, the Potency result is “inactive”.

On to `CCSc1nc(=S)n(CC)c(C)c1C(C)=O`, for which the Potency entry was “inactive”.

In the case of `CC(=O)c1ccc(N2CCN(S(=O)(=O)c3cc4c(cc3Cl)NC(=O)C4)CC2)cc1`, the Potency is 1.83 µM [inhibitor] (active) and 5.17 µM [inhibitor] (active).

Consider `CCCN1CNc2c(c(=O)[nH]c(=S)n2CCc2ccc3c(c2)OCCO3)C1`, for which the Potency is 15.8 µM (active).

Regarding `C=CCCCCCCCCCCCc1ccco1`, the Potency result is “inactive”.

For the compound `CC1CCc2nc(-c3cc4ccc(O)cc4oc3=O)sc2C1` (stereo not given), the Potency entry was “inactive”.

Regarding `Cc1cc(C)nc(SCc2cc(=O)c(OC(=O)c3ccco3)co2)n1`, the Potency result was “inactive”.

Regarding `COc1ccc(-c2nnc(NC(=O)CSc3ccc(Cl)cc3)s2)cc1`, the Potency result is “inactive”.

On to `Cc1ccc(S(=O)(=O)N2CCOCC2)cc1`, for which the Potency result was “inactive”.

For `COc1ccc(C#Cc2c[nH]c(=O)c3cncnc23)cc1OC`, the Potency result was “inactive”.

As to `O=S(=O)(c1ccc2c(c1)C(=NNc1ccccc1)c1cc(S(=O)(=O)N3CCOCC3)ccc1-2)N1CCOCC1`, the Potency result is “inactive”.

As for `CCCN1CNc2c(c(=O)[nH]c(=S)n2CCc2ccc(C)cc2C)C1`, the Potency was 39.8 µM (active).

For `Cn1c(N)c(S(=O)(=O)c2ccc(Br)cc2)c2nc3ccccc3nc21`, the Potency result was “inactive”.

Regarding `Cc1nc(-n2nnc(CO)c2CO)nc2c1CCC2`, the Potency entry is “inactive”.

Regarding `OC[C@H]1NC[C@H](O)[C@@H](O)[C@H]1O`, the Potency entry is “inactive”.

Consider `Cn1c(-c2ccco2)nc2cc3ccccc3cc21`, for which the Potency result is “inactive”.

Consider `COC(=O)c1ccc(C(=O)OC)c(NC(=S)N2CCOCC2)c1`, for which the Potency entry was “inactive”.

Take `COC(=O)c1cccc(S(=O)(=O)N2CCOCC2)c1`: the Potency result was “inactive”.

With `C(=C\c1ccc2ccccc2n1)/c1ccc2c(c1)OCO2`, the Potency entry was “inactive”.

For the compound `CCN(CC)S(=O)(=O)c1ccc2c(c1)-c1cc(S(=O)(=O)N(CC)CC)ccc1C2=NNC(N)=S`, the Potency entry was “inactive”.

On to `CCCCn1c(N)c(NCC)c(=O)[nH]c1=O`, for which the Potency entry was “inactive”.

For `CCCN1CNc2c(c(=O)[nH]c(=S)n2CCc2c(OC)cccc2OC)C1`, the Potency result was “inactive”.

Take `CNC(=S)/N=C(\Nc1ccc(C)cc1)c1ccccc1`: the Potency entry was “inactive”.

As for `CCCN1CNc2c(c(=O)[nH]c(=O)n2CCc2ccc(OC)c(OC)c2)C1`, the Potency is 17.8 µM (active).

Regarding `O=c1[nH]cc(CCc2ccccc2)c2ncncc12`, the Potency result is “inactive”.

Regarding `CCN(CC)c1ccc(/C=N/NC(=O)C(O)c2ccccc2)cc1` (stereo not given), the Potency entry is “inactive”.

Turning to `O=C(COC(=O)c1ccccc1Br)NCCc1ccc(F)cc1`, the Potency result was “inactive”.

Take `COc1ccc(CCn2c3c(c(=O)[nH]c2=S)CN(Cc2ccccc2)CN3)cc1OC`: the Potency was 11.2 µM (active).

Turning to `COc1ccc(CCN2CNc3c(c(=O)n(C)c(=O)n3C)C2)cc1OC`, the Potency entry was “inactive”.

Take `N#CCCN1CCN(S(=O)(=O)c2ccc(S(=O)(=O)N3CCOCC3)cc2)CC1`: the Potency entry is “inactive”.

In the case of `CCc1sc(-c2cc3cccc(OC)c3oc2=O)nc1-c1ccccc1`, the Potency result is “inactive”.

Turning to `COc1cc(NC(=O)CN2CCN(c3ccccc3F)CC2)c(C)cc1[N+](=O)[O-]`, the Potency result was “inactive”.

Take `CC(=O)c1ccc(N2CCN(S(=O)(=O)c3ccc4c(c3)n(C)c(=O)n4C)CC2)cc1`: the Potency entry was “inactive”.

As to `Cc1cccc(-n2c(N)cc(=O)[nH]c2=S)c1`, the Potency result is “inactive”.

As to `Cc1ccc2nc(-c3ccccc3N)[nH]c2c1`, the Potency result was “inactive”.
